Reference: the supplement of paper PMC8728848
This excerpt belongs to a sample that is enriched for the strongest signals.

Tests used:
Assay in all cases: glycan array binding signal (z-score within array); higher = stronger binding
Conditions in all cases: glycan notation: IUPAC condensed, linker removed
[1] = target: Fuc(a1-2)Gal(b1-3)GalNAc(b1-4)[Neu5Ac(a2-3)]Gal(b1-4)Glc
In short: (§1)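 Arrays were curated from the Consortium for Functional Glycomics database, 3228 in total, and kept only where the protein sequence was available. Binding is expressed as a within-array Z-score. This score was averaged across arrays of the same protein sequence at different concentrations or buffers and across linkers, and negative values can be read as non-binding.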

[2] = target: Fuc(a1-2)Gal(b1-3)GlcNAc6S
In short: as §1

[3] = target: Fuc(a1-2)Gal(b1-3)[Fuc(a1-4)]GlcNAc(b1-2)Man(a1-3)[Fuc(a1-2)Gal(b1-3)[Fuc(a1-4)]GlcNAc(b1-2)Man(a1-6)]Man(b1-4)GlcNAc(b1-4)GlcNAc
In short: as §1

[4] = target: Fuc(a1-2)[Gal(a1-3)]Gal(b1-3)GlcNAc
In short: as §1

[5] = target: Fuc(a1-2)[Gal(a1-3)]Gal(b1-4)[Fuc(a1-3)]GlcNAc(b1-3)GalNAc
In short: as §1

[6] = target: Fuc(a1-2)[GalNAc(a1-4)]Gal(b1-4)GlcNAc
In short: as §1

[7] = target: Fuc(a1-3)[Gal(b1-4)]GlcNAc(b1-2)Man(a1-3)[Fuc(a1-3)[Gal(b1-4)]GlcNAc(b1-2)Man(a1-6)]Man(b1-4)GlcNAc(b1-4)[Fuc(a1-6)]GlcNAc
In short: as §1

[8] = target: Fuc(a1-3)[Gal3S(b1-4)]GlcNAc6S
In short: as §1

[9] = target: Gal(a1-3)Gal(b1-4)[Fuc(a1-3)]GlcNAc(b1-2)Man(a1-3)[Gal(a1-3)Gal(b1-4)[Fuc(a1-3)]GlcNAc(b1-2)Man(a1-6)]Man(b1-4)GlcNAc(b1-4)GlcNAc
In short: as §1

[10] = target: Gal(a1-4)Gal(b1-4)GlcNAc(b1-3)Gal(b1-4)Glc
In short: as §1

[11] = target: Gal(b1-3)Gal(b1-4)GlcNAc(b1-2)Man(a1-3)[Gal(b1-3)Gal(b1-4)GlcNAc(b1-2)Man(a1-6)]Man(b1-4)GlcNAc(b1-4)GlcNAc
In short: as §1

[12] = target: Gal(b1-4)GlcNAc(b1-2)Man(a1-3)Man(b1-4)GlcNAc(b1-4)GlcNAc
In short: as §1

[13] = target: Gal(b1-4)GlcNAc(b1-2)Man(a1-3)[Gal(b1-4)GlcNAc(b1-2)][GlcNAc(b1-4)]Man(b1-4)GlcNAc(b1-4)GlcNAc
In short: as §1

[14] = target: Gal(b1-4)GlcNAc(b1-2)Man(a1-3)[Man(a1-6)]Man(b1-4)GlcNAc(b1-4)GlcNAc
In short: as §1

[15] = target: Gal(b1-4)GlcNAc(b1-2)Man(a1-6)[Man(a1-3)]Man(b1-4)GlcNAc(b1-4)GlcNAc
In short: as §1

[16] = target: Gal(b1-4)GlcNAc(b1-2)[Gal(b1-4)GlcNAc(b1-6)]Man(a1-6)[Gal(b1-4)GlcNAc(b1-2)Man(a1-3)]Man(b1-4)GlcNAc(b1-4)[Fuc(a1-6)]GlcNAc
In short: as §1

Gal(b1-6)Gal = target: Gal(b1-6)Gal
In short: as §1

Gal3S6S(b1-4)GlcNAc6S = target: Gal3S6S(b1-4)GlcNAc6S
In short: as §1

Gal6S(b1-3)GlcNAc = target: Gal6S(b1-3)GlcNAc
In short: as §1

Gal6S(b1-4)GlcNAc6S = target: Gal6S(b1-4)GlcNAc6S
In short: as §1

GalNAc(b1-3)GalNAc = target: GalNAc(b1-3)GalNAc
In short: as §1

GlcA(b1-3)Gal = target: GlcA(b1-3)Gal
In short: as §1

[17] = target: GlcNAc(a1-4)Gal(b1-4)GlcNAc
In short: as §1

[18] = target: GlcNAc(a1-4)Gal(b1-4)GlcNAc(b1-3)Gal(b1-4)GlcNAc(b1-3)Gal(b1-4)GlcNAc
In short: as §1

[19] = target: GlcNAc(b1-4)GlcNAc(b1-4)GlcNAc(b1-4)GlcNAc(b1-4)GlcNAc
In short: as §1

[20] = target: Man(a1-2)Man(a1-3)[Man(a1-2)Man(a1-6)]Man(a1-6)[Man(a1-2)Man(a1-2)Man(a1-3)]Man
In short: as §1

[21] = target: Man(a1-3)[Man(a1-6)]Man(a1-6)[Man(a1-2)Man(a1-3)]Man(b1-4)GlcNAc(b1-4)GlcNAc
In short: as §1

[22] = target: Man(a1-3)[Man(a1-6)]Man(b1-4)GlcNAc(b1-4)GlcNAc
In short: as §1

[23] = target: Man(a1-3)[Man(a1-6)]Man(b1-4)GlcNAc(b1-4)[Fuc(a1-6)]GlcNAc
In short: as §1

[24] = target: Neu5Ac(a2-3)Gal(b1-3)GlcNAc(b1-3)Gal(b1-3)GlcNAc
In short: as §1

[25] = target: Man(a1-2)Man(a1-3)[Man(a1-2)Man(a1-6)]Man(a1-6)[Man(a1-2)Man(a1-2)Man(a1-3)]Man(b1-4)GlcNAc(b1-4)GlcNAc
In short: as §1

[26] = target: Man(a1-2)Man(a1-3)[Man(a1-6)]Man(a1-6)[Man(a1-2)Man(a1-3)]Man(b1-4)GlcNAc(b1-4)GlcNAc
In short: as §1

[27] = target: Man(a1-2)Man(a1-6)[Man(a1-3)]Man(a1-6)[Man(a1-2)Man(a1-2)Man(a1-3)]Man
In short: as §1

[28] = target: Man(a1-2)Man(a1-6)[Man(a1-3)]Man(a1-6)[Man(a1-2)Man(a1-2)Man(a1-3)]Man(b1-4)GlcNAc(b1-4)GlcNAc
In short: as §1

[29] = target: Neu5Ac(a2-6)Gal(b1-4)GlcNAc(b1-2)Man(a1-3)[Gal(b1-4)GlcNAc(b1-2)Man(a1-6)]Man(b1-4)GlcNAc(b1-4)GlcNAc
In short: as §1

[30] = target: Neu5Ac(a2-6)Gal(b1-4)GlcNAc(b1-2)Man(a1-6)[Man(a1-3)]Man(b1-4)GlcNAc(b1-4)GlcNAc
In short: as §1

[31] = target: Neu5Ac(a2-6)Gal(b1-4)GlcNAc(b1-3)Gal(b1-3)GlcNAc
In short: as §1

[32] = target: Neu5Ac(a2-6)Gal(b1-4)GlcNAc(b1-6)[Gal(b1-3)]GalNAc
In short: as §1

[33] = target: Neu5Ac(a2-6)Gal(b1-4)GlcNAc6S
In short: as §1

Neu5Ac(a2-6)GalNAc = target: Neu5Ac(a2-6)GalNAc
In short: as §1

[34] = target: Neu5Ac(a2-6)GlcNAc(b1-4)GlcNAc
In short: as §1

Neu5Gc(a2-3)Gal(b1-4)Glc = target: Neu5Gc(a2-3)Gal(b1-4)Glc
In short: as §1

B1: Morniga (Morus nigra) (protein)
chain: MAGTSTNTQTTGTSQTVEVGLWGGPGGNAWDDGSYTGIREINLSHGDAIGAFSVIYDLNGQPFTGPTHPGNEPSFKTVKITLDFPNEFLVSVSGYTGVLPRLATGKDVIRSLTFKTNKKTYGPYGKEEGTPFSLPIENGLIVGFKGRSGFVVDAIGVHLS
- glycan array binding signal (z-score) [1]: -0.335
- glycan array binding signal (z-score) [2]: -0.321
- glycan array binding signal (z-score) [3]: -0.19
- glycan array binding signal (z-score) [4]: -0.332
- glycan array binding signal (z-score) [5]: -0.329
- glycan array binding signal (z-score) [6]: -0.34
- glycan array binding signal (z-score) [7]: -0.304
- glycan array binding signal (z-score) [8]: -0.324
- glycan array binding signal (z-score) [9]: 0.347
- glycan array binding signal (z-score) [10]: -0.341
- glycan array binding signal (z-score) [11]: 4.04
- glycan array binding signal (z-score) [12]: 4.3
- glycan array binding signal (z-score) [13]: 1.41
- glycan array binding signal (z-score) [14]: 4.49
- glycan array binding signal (z-score) [15]: 4.24
- glycan array binding signal (z-score) [16]: 1.6
- glycan array binding signal (z-score) (Gal(b1-6)Gal): -0.326
- glycan array binding signal (z-score) (Gal3S6S(b1-4)GlcNAc6S): -0.316
- glycan array binding signal (z-score) (Gal6S(b1-3)GlcNAc): -0.338
- glycan array binding signal (z-score) (Gal6S(b1-4)GlcNAc6S): -0.337
- glycan array binding signal (z-score) (GalNAc(b1-3)GalNAc): -0.327
- glycan array binding signal (z-score) (GlcA(b1-3)Gal): -0.333
- glycan array binding signal (z-score) [17]: -0.296
- glycan array binding signal (z-score) [18]: -0.327
- glycan array binding signal (z-score) [19]: -0.335
- glycan array binding signal (z-score) [20]: -0.327
- glycan array binding signal (z-score) [21]: 4.19
- glycan array binding signal (z-score) [22]: 5.03
- glycan array binding signal (z-score) [23]: 4.02
- glycan array binding signal (z-score) [24]: -0.332

B2: Microvirin-2 (Microcystis aeruginosa) (protein)
chain: MPNFSHTCSSINYDPDSTILSAECQARDGEWLPTELRLSDHIGNIDGELQFGDQNFQETCQDCHLEFGDGEQSVWLVCTCQTMDGEWKSTQILLDSQIDNNDSQLEIGGSMPNFSHTCSSINYDPDSTILSAECQARDGEWLPTELRLSDHIGNIDGELQFGDQNFQETCQDCHLEFGDGEQSVWLVCTCQTMDGEWKSTQILLDSQIDNNDSQLEIG
- glycan array binding signal (z-score) [25]: 3.1
- glycan array binding signal (z-score) [26]: 5.79
- glycan array binding signal (z-score) [27]: 6.04
- glycan array binding signal (z-score) [28]: 13.3
- glycan array binding signal (z-score) [21]: 7.25
- glycan array binding signal (z-score) [29]: -0.142
- glycan array binding signal (z-score) [30]: -0.143
- glycan array binding signal (z-score) [31]: -0.123
- glycan array binding signal (z-score) [32]: -0.107
- glycan array binding signal (z-score) [33]: -0.142
- glycan array binding signal (z-score) (Neu5Ac(a2-6)GalNAc): -0.133
- glycan array binding signal (z-score) [34]: -0.135
- glycan array binding signal (z-score) (Neu5Gc(a2-3)Gal(b1-4)Glc): -0.12
